Experimental data from PubChem BioAssay AID1159580 (chemical genetic matrix, 2015).
Values joined by “and” are separate entries in the source; they are usually repeats but may differ in a detail not shown here. Equal values may be shown once. About 2,000 (36%) of roughly 5,500 compounds were called active. Inconclusive results (about 18%) are left out. Cut-off read from the data, not from the text of the source: active = normalized growth mostly below about 0.91 (no sharp cut-off); inconclusive = no clear call, values can overlap the other calls; inactive = mostly above about 0.92. The list shows a part of the results.

Experiment: chemical genetic growth profiling, strain panel (AID 1159580);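 note: tested at 20 µM; growth read once vehicle control cultures reached saturation at 30 °C; 1 = growth at the plate median or of vehicle wells; lower values mean less growth of the strain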
Details: S. cerevisiae deletion strains, growth OD

Measured: normalized growth

CN1CCN(C(c2ccccc2)c2ccccc2)CC1
inactive: locus YAL013W, strain DEP1, active compounds read low 0.996 | locus YAL021C, strain ccr4, active compounds read low 0.973 | locus YAL026C, strain drs2, active compounds read low 0.988 | locus YAL030W, strain snc1, active compounds read low 0.996 | locus YBL061C, strain skt5, active compounds read low 0.993 | locus YBR009C, strain hhf1, active compounds read low 1.01 | locus YBR021W, strain FUR4, active compounds read low 0.998 | locus YBR023C, strain chs3, active compounds read low 0.985 | locus YBR171W, strain sec66, active compounds read low 0.975 | locus YBR229C, strain ROT2, active compounds read low 1.01 | locus YBR231C, strain swc5, active compounds read low 0.966 | locus YBR279W, strain paf1, active compounds read low 0.995 | locus YCL011C, strain gbp2, active compounds read low 0.998 | locus YCL016C, strain dcc1, active compounds read low 0.973 | locus YCL029C, strain bik1, active compounds read low 0.973 | locus YCL069W, strain vba3, active compounds read low 0.995 | locus YCR088W, strain abp1, active compounds read low 0.983 | locus YDL005C, strain med2, active compounds read low 0.969 | locus YDL035C, strain GPR1, active compounds read low 0.984 | locus YDL040C, strain nat1, active compounds read low 0.98 | locus YDL074C, strain BRE1, active compounds read low 0.993 | locus YDL101C, strain DUN1, active compounds read low 1 | locus YDL134C, strain PPH21, active compounds read low 1.01 | locus YDL185W, strain tfp1, active compounds read low 0.942 | locus YDL192W, strain arf1, active compounds read low 0.971 | locus YDR001C, strain nth1, active compounds read low 1.02 | locus YDR069C, strain doa4, active compounds read low 0.964 | locus YDR101C, strain arx1, active compounds read low 0.988 | locus YDR137W, strain rgp1, active compounds read low 0.994 | locus YDR150W, strain NUM1, active compounds read low 0.989 | locus YDR159W, strain sac3, active compounds read low 0.991 | locus YDR162C, strain NBP2, active compounds read low 1.01 | locus YDR195W, strain ref2 0.958 | locus YDR297W, strain sur2, active compounds read low 0.996 | locus YDR318W, strain mcm21, active compounds read low 0.969 | locus YDR334W, strain swr1, active compounds read low 0.977 | locus YDR335W, strain msn5, active compounds read low 0.994 | locus YDR388W, active compounds read low 0.966 | locus YDR392W, strain spt3, active compounds read low 0.915 | locus YDR502C, strain sam2, active compounds read low 0.978 | locus YEL003W, strain gim4, active compounds read low 0.984 | locus YEL037C, strain rad23, active compounds read low 0.988 | locus YEL061C, strain CIN8 (second series), active compounds read low 0.997 | locus YEL061C, strain CIN8, active compounds read low 0.975 | locus YER015W, strain faa2, active compounds read low 0.979 | locus YER016W, strain bim1, active compounds read low 0.971 | locus YER110C, active compounds read low 0.973 | locus YER111C, strain swi4, active compounds read low 0.983 | locus YER155C, strain BEM2 (second series), active compounds read low 0.932 | locus YER155C, strain BEM2, active compounds read low 1 | locus YER167W, strain BCK2, active compounds read low 0.997 | locus YFR010W, strain ubp6, active compounds read low 0.99 | locus YGL078C, strain dbp3, active compounds read low 0.989 | locus YGL086W, strain mad1, active compounds read low 0.983 | locus YGL167C, strain pmr1, active compounds read low 0.98 | locus YGL173C, strain kem1, active compounds read low 0.979 | locus YGL227W, strain vid30, active compounds read low 0.968 | locus YGL240W, strain doc1, active compounds read low 1.01 | locus YGL248W, strain PDE1, active compounds read low 1 | locus YGL253W, strain hxk2, active compounds read low 0.985 | locus YGR078C, strain PAC10, active compounds read low 0.998 | locus YGR135W, strain pre9, active compounds read low 0.979 | locus YGR229C, strain SMI1, active compounds read low 1.03 | locus YGR252W, strain gcn5, active compounds read low 1.03 | locus YHR013C, strain ard1, active compounds read low 0.902 | locus YHR027C, strain rpn1, active compounds read low 0.985 | locus YHR030C, strain SLT2, active compounds read low 0.995 and 0.998 | locus YHR079C, strain IRE1 (second series), active compounds read low 0.969 | locus YHR079C, strain IRE1, active compounds read low 0.992 | locus YHR094C, strain hxt1, active compounds read low 0.965 | locus YHR129C, strain ARP1, active compounds read low 0.999 | locus YHR142W, strain chs7, active compounds read low 1 | locus YHR200W, strain rpn10, active compounds read low 0.966 | locus YIL066C, strain RNR3, active compounds read low 1 | locus YIL073C, strain SPO22, active compounds read low 0.965 | locus YIL125W, strain kgd1, active compounds read low 0.981 | locus YIR030C, strain dcg1, active compounds read low 0.967 | locus YJL092W, strain hpr5, active compounds read low 0.991 | locus YJL095W, strain BCK1 (second series), active compounds read low 0.993 | locus YJL095W, strain BCK1, active compounds read low 0.966 and 0.998 | locus YJL115W, strain asf1, active compounds read low 0.996 | locus YJL129C, strain trk1, active compounds read low 0.968 | locus YJL134W, strain LCB3, active compounds read low 0.997 | locus YJL154C, strain vps35, active compounds read low 0.999 | locus YJL164C, strain tpk1, active compounds read low 1.02 | locus YJL166W, strain qcr8, active compounds read low 1.01 | locus YJL168C, strain set2, active compounds read low 0.968 | locus YJL187C, strain SWE1 (second series), active compounds read low 0.999 | locus YJL187C, strain SWE1, active compounds read low 0.994 | locus YJR043C, strain POL32, active compounds read low 1.01 | locus YJR066W, strain TOR1, active compounds read low 0.994
